Assay results: the supplement of paper PMC11732987, “Enantioselective OTUD7B fragment discovery through chemoproteomics screening and high-throughput optimisation” (Communications Chemistry, 2025)

Key:
Assay in all cases: log2 ratio of Biotin-Ahx-Ub-VS probe labelling (fragment/DMSO); higher = less target engagement (more negative = stronger competition), active = hit call of the paper (q ≤ 0.05, log2 ratio ≤ -1)
Conditions in all cases: compound concentration: 200 uM; treatment time: 3 h
USP9X = USP9X (UniProt Q93008)
USP9X, sequence (Q93008 whole entry, the tested form may be a part): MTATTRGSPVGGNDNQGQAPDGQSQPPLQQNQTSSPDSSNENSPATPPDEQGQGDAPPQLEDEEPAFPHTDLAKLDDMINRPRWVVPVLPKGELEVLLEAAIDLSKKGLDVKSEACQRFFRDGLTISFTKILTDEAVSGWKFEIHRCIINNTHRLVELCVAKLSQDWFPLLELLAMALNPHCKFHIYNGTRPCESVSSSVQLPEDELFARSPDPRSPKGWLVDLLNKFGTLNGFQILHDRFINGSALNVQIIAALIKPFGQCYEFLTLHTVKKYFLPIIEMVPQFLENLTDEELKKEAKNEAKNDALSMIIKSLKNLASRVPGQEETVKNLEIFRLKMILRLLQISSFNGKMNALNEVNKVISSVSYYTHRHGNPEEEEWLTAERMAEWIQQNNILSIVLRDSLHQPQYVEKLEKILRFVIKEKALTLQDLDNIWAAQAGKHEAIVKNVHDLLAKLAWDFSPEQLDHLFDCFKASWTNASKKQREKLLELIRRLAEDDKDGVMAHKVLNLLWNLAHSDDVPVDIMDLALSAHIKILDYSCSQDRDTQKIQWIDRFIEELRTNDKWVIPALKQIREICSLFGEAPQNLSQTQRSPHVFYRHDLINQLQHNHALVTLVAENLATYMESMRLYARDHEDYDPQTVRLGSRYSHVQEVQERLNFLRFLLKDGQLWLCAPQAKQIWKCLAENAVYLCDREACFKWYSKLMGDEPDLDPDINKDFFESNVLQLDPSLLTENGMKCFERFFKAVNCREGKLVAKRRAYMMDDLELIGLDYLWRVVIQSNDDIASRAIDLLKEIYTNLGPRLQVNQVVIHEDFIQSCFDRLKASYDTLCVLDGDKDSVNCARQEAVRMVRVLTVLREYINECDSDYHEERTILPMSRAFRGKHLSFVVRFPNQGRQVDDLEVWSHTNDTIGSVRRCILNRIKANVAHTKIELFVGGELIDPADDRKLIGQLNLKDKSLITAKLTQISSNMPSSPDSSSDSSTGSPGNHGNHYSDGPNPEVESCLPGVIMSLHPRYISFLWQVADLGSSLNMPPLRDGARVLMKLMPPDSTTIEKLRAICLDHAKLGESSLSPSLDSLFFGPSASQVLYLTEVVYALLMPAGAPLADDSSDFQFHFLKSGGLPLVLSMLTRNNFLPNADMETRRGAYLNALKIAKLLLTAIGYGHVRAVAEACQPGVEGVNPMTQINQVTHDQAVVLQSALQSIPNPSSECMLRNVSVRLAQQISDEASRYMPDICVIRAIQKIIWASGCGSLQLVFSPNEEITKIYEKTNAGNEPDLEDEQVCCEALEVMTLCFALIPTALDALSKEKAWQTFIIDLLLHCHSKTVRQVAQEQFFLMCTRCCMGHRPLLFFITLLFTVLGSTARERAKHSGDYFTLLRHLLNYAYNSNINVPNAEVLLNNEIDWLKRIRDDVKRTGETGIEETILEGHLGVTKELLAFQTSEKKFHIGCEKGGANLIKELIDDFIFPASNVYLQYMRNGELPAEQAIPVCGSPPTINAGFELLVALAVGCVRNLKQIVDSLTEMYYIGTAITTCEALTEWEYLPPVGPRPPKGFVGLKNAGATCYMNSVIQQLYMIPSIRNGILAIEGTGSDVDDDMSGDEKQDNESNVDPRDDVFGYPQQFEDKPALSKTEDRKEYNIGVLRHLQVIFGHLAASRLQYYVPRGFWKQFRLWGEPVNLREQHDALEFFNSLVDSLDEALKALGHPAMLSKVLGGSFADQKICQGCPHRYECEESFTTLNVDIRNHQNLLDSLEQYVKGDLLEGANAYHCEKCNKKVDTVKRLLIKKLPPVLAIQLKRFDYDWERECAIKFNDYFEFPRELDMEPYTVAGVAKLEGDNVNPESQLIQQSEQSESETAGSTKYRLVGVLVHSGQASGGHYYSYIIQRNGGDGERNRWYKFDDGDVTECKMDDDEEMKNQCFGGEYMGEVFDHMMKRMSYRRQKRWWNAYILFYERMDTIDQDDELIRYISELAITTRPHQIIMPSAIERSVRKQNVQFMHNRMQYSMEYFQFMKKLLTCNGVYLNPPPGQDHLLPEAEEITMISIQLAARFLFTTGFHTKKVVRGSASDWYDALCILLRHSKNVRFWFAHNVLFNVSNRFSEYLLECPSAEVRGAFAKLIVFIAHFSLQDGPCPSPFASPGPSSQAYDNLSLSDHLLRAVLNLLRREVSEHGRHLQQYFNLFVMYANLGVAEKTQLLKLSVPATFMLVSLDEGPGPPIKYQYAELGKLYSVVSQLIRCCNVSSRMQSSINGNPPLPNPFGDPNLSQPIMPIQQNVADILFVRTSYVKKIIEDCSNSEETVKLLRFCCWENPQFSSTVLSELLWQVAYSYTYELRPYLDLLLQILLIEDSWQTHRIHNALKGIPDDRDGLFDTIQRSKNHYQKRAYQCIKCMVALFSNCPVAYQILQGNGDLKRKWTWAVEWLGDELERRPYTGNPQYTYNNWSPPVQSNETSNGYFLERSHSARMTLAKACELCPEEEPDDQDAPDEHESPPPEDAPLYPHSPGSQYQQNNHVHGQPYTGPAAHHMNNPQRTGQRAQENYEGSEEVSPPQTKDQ
Procedure, shortened: (§1)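 Labelled DUBs from HEK293T lysate were NeutrAvidin-enriched, digested with LysC and trypsin, and run by diaPASEF LC-MS/MS. Before that, each 495 µg sample in Tris/CHAPS/IGEPAL buffer with protease inhibitors was treated in triplicate with fragment at 200 µM or vehicle for 3 h, then with Biotin-Ahx-Ub-VS at 0.5 µM final for 1 h. Values are average log2 ratios of fragment over vehicle by unpaired t-test, based on global-median-normalised Spectronaut label-free quantities from proteins with ≥2 unique peptides.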

UniProt O00487 = target: UniProt O00487
UniProt O00487, sequence (O00487 whole entry): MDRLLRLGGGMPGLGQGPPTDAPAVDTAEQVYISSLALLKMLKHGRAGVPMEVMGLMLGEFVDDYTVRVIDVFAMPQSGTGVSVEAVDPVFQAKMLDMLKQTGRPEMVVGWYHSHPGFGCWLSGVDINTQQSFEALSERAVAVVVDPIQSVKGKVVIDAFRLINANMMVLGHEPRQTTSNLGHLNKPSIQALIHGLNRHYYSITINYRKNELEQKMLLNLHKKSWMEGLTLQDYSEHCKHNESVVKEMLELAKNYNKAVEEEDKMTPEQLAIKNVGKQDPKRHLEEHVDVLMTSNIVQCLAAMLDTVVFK
Procedure, shortened: as §1

UniProt O00507 = target: UniProt O00507
Procedure, shortened: as §1

UniProt P51784 = target: UniProt P51784
UniProt P51784, sequence (P51784 whole entry): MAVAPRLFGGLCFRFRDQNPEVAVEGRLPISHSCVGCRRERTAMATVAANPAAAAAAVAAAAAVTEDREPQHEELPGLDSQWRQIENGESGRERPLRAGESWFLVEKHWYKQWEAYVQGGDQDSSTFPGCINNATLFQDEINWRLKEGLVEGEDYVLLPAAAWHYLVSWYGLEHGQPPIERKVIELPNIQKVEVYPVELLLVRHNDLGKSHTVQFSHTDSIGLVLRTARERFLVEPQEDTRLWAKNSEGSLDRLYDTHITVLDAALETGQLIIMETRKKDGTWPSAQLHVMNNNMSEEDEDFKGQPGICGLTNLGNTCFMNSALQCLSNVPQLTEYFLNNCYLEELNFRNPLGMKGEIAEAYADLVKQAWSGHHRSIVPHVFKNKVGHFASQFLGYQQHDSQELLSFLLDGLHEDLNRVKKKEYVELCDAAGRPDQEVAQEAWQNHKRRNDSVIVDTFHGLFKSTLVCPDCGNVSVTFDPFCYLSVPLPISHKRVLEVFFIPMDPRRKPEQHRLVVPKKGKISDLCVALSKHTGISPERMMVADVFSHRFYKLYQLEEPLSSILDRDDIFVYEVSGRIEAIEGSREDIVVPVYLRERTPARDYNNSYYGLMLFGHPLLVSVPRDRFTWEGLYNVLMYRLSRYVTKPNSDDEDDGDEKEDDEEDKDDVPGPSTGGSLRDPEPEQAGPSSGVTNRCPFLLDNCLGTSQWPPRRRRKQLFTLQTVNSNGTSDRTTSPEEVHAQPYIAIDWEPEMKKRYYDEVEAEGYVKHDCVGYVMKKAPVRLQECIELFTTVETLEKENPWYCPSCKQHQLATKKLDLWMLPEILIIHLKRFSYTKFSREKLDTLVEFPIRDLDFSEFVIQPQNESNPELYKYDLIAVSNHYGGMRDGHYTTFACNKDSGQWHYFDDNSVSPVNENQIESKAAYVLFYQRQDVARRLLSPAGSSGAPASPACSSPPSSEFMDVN
Procedure, shortened: as §1

UniProt Q5T2D3 = target: T1, UniProt Q5T2D3
T1 sequence (whole entry): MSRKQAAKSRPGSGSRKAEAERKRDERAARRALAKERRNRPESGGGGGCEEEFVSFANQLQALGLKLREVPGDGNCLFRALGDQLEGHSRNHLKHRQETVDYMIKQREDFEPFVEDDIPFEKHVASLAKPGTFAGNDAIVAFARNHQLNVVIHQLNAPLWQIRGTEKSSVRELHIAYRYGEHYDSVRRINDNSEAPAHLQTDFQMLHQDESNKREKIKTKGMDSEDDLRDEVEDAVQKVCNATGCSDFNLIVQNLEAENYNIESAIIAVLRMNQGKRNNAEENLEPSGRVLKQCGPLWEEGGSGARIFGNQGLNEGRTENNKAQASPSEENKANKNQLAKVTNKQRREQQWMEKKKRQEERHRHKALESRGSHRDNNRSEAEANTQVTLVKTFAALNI
Procedure, shortened: as §1

UniProt Q8TE49 = target: T2, UniProt Q8TE49
T2 sequence (whole entry): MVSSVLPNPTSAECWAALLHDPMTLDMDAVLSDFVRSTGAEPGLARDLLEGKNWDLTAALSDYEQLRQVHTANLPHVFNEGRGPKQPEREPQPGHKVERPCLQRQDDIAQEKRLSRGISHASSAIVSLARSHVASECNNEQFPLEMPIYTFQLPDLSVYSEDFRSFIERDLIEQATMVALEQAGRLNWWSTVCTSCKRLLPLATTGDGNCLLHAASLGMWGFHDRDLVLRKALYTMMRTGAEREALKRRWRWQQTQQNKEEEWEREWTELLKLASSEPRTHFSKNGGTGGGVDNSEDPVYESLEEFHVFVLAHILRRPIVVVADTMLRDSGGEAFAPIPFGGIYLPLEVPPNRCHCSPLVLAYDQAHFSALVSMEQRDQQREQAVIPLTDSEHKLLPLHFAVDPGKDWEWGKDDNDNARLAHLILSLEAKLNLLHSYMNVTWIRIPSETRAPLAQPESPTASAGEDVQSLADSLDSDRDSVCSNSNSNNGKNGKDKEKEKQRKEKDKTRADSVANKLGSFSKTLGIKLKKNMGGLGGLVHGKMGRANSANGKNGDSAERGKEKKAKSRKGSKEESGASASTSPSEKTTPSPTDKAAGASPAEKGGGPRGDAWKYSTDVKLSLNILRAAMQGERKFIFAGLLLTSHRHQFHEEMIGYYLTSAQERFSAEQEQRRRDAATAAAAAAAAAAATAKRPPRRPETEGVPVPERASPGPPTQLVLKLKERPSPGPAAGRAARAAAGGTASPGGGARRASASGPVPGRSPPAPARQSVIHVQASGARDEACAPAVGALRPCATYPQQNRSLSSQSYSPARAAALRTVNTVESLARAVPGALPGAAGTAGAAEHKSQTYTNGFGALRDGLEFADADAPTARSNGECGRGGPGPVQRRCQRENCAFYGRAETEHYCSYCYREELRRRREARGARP
Procedure, shortened: as §1

UniProt Q9P2H5 = target: T3, UniProt Q9P2H5
T3 sequence (whole entry): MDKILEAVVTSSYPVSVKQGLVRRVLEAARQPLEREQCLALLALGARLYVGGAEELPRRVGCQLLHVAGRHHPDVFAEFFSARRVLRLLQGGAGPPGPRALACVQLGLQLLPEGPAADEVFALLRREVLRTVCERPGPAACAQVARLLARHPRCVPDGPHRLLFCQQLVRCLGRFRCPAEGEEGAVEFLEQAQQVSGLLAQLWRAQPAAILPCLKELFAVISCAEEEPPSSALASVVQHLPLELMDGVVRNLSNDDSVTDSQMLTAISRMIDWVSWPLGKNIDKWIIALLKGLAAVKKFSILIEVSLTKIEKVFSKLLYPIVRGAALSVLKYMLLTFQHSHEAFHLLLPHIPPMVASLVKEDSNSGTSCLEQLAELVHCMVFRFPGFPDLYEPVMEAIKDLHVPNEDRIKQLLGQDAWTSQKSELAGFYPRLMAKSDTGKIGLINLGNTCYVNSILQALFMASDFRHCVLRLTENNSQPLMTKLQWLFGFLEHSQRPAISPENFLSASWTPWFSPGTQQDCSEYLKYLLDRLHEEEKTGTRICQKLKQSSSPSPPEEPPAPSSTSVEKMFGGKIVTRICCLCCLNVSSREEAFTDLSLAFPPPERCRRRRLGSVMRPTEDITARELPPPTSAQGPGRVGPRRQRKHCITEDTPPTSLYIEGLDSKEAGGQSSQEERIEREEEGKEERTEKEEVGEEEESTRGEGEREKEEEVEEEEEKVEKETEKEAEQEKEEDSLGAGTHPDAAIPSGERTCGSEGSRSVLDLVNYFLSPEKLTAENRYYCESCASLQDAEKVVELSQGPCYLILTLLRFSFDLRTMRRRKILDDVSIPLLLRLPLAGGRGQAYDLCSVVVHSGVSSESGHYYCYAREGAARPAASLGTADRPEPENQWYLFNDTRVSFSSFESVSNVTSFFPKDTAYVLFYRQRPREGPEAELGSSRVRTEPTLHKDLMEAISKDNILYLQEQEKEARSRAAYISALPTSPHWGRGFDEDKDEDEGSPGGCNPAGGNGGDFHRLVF
Procedure, shortened: as §1

UniProt Q9UGI0 = target: T4, UniProt Q9UGI0
T4 sequence (whole entry): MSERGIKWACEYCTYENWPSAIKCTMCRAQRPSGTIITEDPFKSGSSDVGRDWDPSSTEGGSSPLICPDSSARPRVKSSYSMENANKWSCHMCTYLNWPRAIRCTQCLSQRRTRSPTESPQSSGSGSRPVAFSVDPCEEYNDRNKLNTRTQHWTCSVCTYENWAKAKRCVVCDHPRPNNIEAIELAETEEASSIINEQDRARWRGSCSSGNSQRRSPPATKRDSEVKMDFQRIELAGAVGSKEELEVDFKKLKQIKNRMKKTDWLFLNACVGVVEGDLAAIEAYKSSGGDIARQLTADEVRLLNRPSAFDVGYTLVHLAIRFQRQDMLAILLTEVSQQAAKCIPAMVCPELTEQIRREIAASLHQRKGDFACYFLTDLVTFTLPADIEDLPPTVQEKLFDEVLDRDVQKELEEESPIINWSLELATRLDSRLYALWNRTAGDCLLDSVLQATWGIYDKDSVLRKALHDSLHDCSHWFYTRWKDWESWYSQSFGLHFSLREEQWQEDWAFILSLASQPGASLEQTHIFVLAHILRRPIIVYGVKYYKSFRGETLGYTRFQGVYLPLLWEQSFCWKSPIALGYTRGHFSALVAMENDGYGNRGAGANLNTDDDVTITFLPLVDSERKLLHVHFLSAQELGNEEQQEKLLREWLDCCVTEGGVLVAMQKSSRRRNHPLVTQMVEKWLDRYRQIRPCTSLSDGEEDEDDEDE
Procedure, shortened: as §1

YOD1 = target: T5, YOD1 (UniProt Q5VVQ6)
T5 sequence (whole entry): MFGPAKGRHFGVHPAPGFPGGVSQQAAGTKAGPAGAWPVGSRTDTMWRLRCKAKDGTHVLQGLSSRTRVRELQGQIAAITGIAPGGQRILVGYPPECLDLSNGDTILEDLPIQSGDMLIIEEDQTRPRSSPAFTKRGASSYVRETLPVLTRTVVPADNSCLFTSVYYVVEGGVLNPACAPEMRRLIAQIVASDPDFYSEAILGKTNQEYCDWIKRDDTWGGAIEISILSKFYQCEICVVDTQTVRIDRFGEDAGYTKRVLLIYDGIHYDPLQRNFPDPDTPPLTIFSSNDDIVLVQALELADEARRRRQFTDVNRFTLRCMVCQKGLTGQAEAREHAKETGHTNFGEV
Procedure, shortened: as §1

Measured: log2 ratio of Biotin-Ahx-Ub-VS probe labelling

Cc1cccc(C(CNC(=O)CCl)N2CCOCC2)c1.Cl (centres undefined)
inactive: USP9X -0.0494 | UniProt O00487 0.181 | UniProt O00507 0.29 | UniProt P51784 -0.0777 | UniProt Q5T2D3 -0.329 | UniProt Q8TE49 -0.249 | UniProt Q9P2H5 -0.237 | UniProt Q9UGI0 0.0449 | YOD1 -0.28
